Records with an inconclusive call do not appear. Where a call stands in place of a potency, no number is given. Unmarked numbers belong to inactive results. The source made the active and inactive calls. Calls follow the shape of the dose curve; as a rule, active = well fitted inhibition curve with a large enough effect; inconclusive = small, poorly fitted or top-dose-only effect; inactive = flat fitted curve, though single readings scatter.
molecular target: Calcium and integrin-binding protein 1 (Homo sapiens) (UniProt Q99828); experiment: Primary qHTS for Identification of Calcium Integrin Binding Protein 1 (CIB1) Competitor (AID 1508620); conditions: CIB1-GST / FITC-alphaIIb peptide fluorescence polarization; series mostly up to 114 µM;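 also: GST tagged CIB1 binding a fluorescein labelled alphaIIb integrin peptide tracer; top concentration of the series differs between compounds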
How it was run: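 CIB1-GST (1 uM final) and compound incubated 15 min at room temperature before adding FITC-alphaIIb peptide tracer (100 nM final). Competition for binding read by fluorescence polarization (ex 480, em 540) after another 15 min at room temperature.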

Chain of Calcium and integrin-binding protein 1 (Homo sapiens) (Q99828 whole entry, looked up): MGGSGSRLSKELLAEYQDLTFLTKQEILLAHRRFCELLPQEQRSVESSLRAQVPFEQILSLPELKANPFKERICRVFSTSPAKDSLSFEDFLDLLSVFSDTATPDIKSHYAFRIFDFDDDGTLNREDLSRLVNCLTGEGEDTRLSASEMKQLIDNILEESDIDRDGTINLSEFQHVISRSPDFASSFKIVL

Row | SMILES | Potency | activity change, negative = inhibition
1 | COc1cc(O)c2c(c1)C1OC1C[C@H](O)[C@H](O)C(=O)/C=C\C[C@H](C)OC2=O (stereo not given in full) | inactive | –
2 | COc1cccc(CN(C(=O)CC(C)(C)C)[C@H]2C[C@H](C(=O)N3CCNCC3)N(Cc3ccc4c(c3)OCO4)C2)c1 | inactive | –
3 | CNc1nc(Nc2ccc(C(=O)N3CCOCC3)cc2OC)nc2[nH]cc(Cl)c12 | inactive | –
4 | COC(=O)c1sccc1S(=O)(=O)Nc1ccc(Nc2ccccc2)cc1OC | inactive | –
5 | CC(C)=CCCC1(C)/C=C/C(OC(=O)C=C(C)C)C(C)(O)/C=C/C(=O)/C(CO)=C\C1 (stereo not given) | inactive | –
6 | CC(=O)OC(C)(C)/C=C/C(=O)C(C)(O)C1C(O)CC2(C)C3CC=C(C(C)(C)C(=O)O)C(CC(=O)O)C3(C)C(=O)CC12C (stereo not given) | inactive | –
7 | CC(=O)O[C@H]1CC(C)(C)CC2[C@]13CO[C@@]21CCC2[C@@]4(C)CC[C@H](O[C@@H]5OC[C@H](O[C@@H]6O[C@H](CO)[C@@H](O)[C@H](O)[C@H]6O[C@@H]6OC[C@@H](O)[C@H](O)[C@H]6O)[C@H](O)[C@H]5O[C@@H]5O[C@H](CO)[C@@H](O)[C@H](O)[C@H]5O)[C@@](C)(CO)C4CC[C@@]2(C)[C@]1(C)C[C@H]3O (stereo not given in full) | inactive | –
8 | CCC(C)(OC(C)=O)C(=O)O[C@H]1[C@H](OC(C)=O)[C@]2(CO)[C@H](O)[C@H](O)[C@]3(C)C(=CCC4[C@@]5(C)CC[C@H](O[C@@H]6O[C@H](C(=O)O)[C@@H](O)[C@H](O[C@@H]7OC[C@H](O)[C@H](O[C@@H]8OC[C@H](O)[C@H](O)[C@H]8O)[C@H]7O)[C@H]6O[C@@H]6O[C@H](CO)[C@@H](O)[C@H](O)[C@H]6O)C(C)(C)C5CC[C@]43C)[C@@H]2CC1(C)C (stereo not given in full) | – | 5.33% [at 12.4 µM]
9 | C=C1CC2OC(=O)C(COC)C2C(OC(=O)/C(C)=C\C)CC2(C)OC1=CC2=O (stereo not given) | inactive | –
10 | C=C1C(=O)OC2C1CCC1(C)C(O)CCC(=C)C21 (stereo not given) | inactive | –
11 | C[C@@]12C(=O)N(c3ccc(C(=O)Nc4cccc5cccnc45)cc3)C(=O)[C@@H]1[C@@H]1C=C[C@H]2C1 | inactive | –
12 | C=CC(=O)N1CCCN(c2cc(NCCC(=O)O)nc(-c3ccccn3)n2)CC1 | inactive | –
13 | Cc1cc(-c2cc(OC(=O)c3ccccc3)ccc2Cl)cc2nnc(Nc3ccc(OCCN4CCCC4)cc3)nc12 | inactive | –
14 | O=C(Cc1cccc(OC(F)(F)F)c1)Nc1ccc(CCCCc2nnc(NC(=O)Cc3ccccn3)s2)nn1 | inactive | –
15 | COc1cc2ncc(-c3ccccc3)nc2cc1OC | inactive | –

Reference: PubChem BioAssay (NCATS)
